From patent publication US20200407704, “FUSION PROTEINS AND METHODS FOR SITE-DIRECTED GENOME EDITING” (The Regents of the University of California, published 2020)

T1: hADAR2d (ADAR2 deaminase domain, hADAR2-D WT) (Homo sapiens)
T1 chain: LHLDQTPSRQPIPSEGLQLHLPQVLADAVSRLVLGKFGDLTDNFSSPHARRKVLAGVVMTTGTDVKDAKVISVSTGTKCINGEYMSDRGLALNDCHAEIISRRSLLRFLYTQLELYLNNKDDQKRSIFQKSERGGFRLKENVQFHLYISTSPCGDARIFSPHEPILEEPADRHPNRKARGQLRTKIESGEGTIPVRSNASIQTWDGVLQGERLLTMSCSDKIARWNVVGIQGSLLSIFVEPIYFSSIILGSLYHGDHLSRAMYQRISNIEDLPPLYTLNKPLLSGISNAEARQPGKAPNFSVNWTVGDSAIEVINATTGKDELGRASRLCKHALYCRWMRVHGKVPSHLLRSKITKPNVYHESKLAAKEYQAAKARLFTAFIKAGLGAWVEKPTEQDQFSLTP

B1: partially deoxy duplex (substrate c) (mixed)
RNA 1: GCUCGCGAUGCUAGAGGGCUCUGC
RNA 2: GCAGAGCCCCCCAGCAUCGCGAGC
modifications: 2'-deoxy at top UAGA
B2: partially deoxy duplex (substrate b) (mixed)
RNA 1: GCUCGCGAUGCUAGAGGGCUCUGC
RNA 2: GCAGAGCCCCCCAGCAUCGCGAGC
modifications: 2'-deoxy at top UAGA and at bottom C opposite edited A

Assays:
[1] = biological target: T1, hADAR2d (ADAR2 deaminase domain, …); test: rate stated as similar to substrate b; details: tags: Ni-NTA purified (His10, TEV site); label: internal 32P
Method: This reconstituted solution was heated to 65° C. for 5 minutes. After the solution was slowly cooled to room temperature, 1.5 μL of RNasin ([…]), 5 μL of 4 mM ATP, and 1 μL of T4 DNA ligase (400 U/μL) were added to the solution so that the final reaction volume was 20 μL . The reaction was incubated at 30° C. for 2 hours, then 2 μL of 40 μM trap DNA were added to the splint ligation reaction. The splint ligation products were purified as described above. Purified ³²P labeled top strand was hybridized with the corresponding bottom strand 24-nt oligonucleotide as described above. Deamination reactions were carried out as previously described (21) with the following modifications. For the partially 2′-deoxy-modified substrates, the final reaction volume was 10 μL. The final enzyme concentration was 300 nM. The final RNA concentration was 10 nM. The final reaction solution contained 16 mM Tris-HCl, pH 7.4, 3.3% glycerol, 1.6 mM EDTA, 0.003% NP-40, 60 mM KCl, 7.1 mM NaCl, 0.5 mM DTT, 160 units/mL RNasin, and 1 μg/mL yeast tRNA. Reactions were quenched by adding 190 μL 95° C. nuclease-free water followed by incubation at 95° C. for 5 minutes. […] The TLC was visualized by exposure to storage phosphor imaging plates (Molecular Dynamics) on a Typhoon phosphorimager (Molecular Dynamics) and quantified by volume integration using ImageQuant software (Molecular Dynamics). […]

[2] = biological target: T1, hADAR2d (ADAR2 deaminase domain, …); test: deamination rate, 300 nM enzyme; details: tags: Ni-NTA purified (His10, TEV site); label: internal 32P
Method: For the partially 2′-deoxy-modified substrates, the final reaction volume was 10 μL. The final enzyme concentration was 300 nM. The final RNA concentration was 10 nM. The final reaction solution contained 16 mM Tris-HCl, pH 7.4, 3.3% glycerol, 1.6 mM EDTA, 0.003% NP-40, 60 mM KCl, 7.1 mM NaCl, 0.5 mM DTT, 160 units/mL RNasin, and 1 μg/mL yeast tRNA. Reactions were quenched by adding 190 μL 95° C. nuclease-free water followed by incubation at 95° C. for 5 minutes. Deaminated products were purified by phenol-chloroform extraction and ethanol precipitation. The product-containing solution was lyophilized to dryness and suspended in 50 μL of 1×TE solution, followed by digestion with nuclease P1. The resulting 5′-mononucleotides were resolved by thin-layer chromatography (TLC, Macherey-Nagel) (22). The TLC was visualized by exposure to storage phosphor imaging plates (Molecular Dynamics) on a Typhoon phosphorimager (Molecular Dynamics) and quantified by volume integration using ImageQuant software (Molecular Dynamics). […] Statistical significance between groups was determined by t tests using QuickCalcs (GraphPad Software). hADAR2 wt deamination was carried out twice, deamination with other proteins was carried out in triplicate.

Row | Binder | binding signal [1] [fold slower than N1] | relative deamination rate [2] [fold slower than N1]
1 | B1 | ~15 | 
2 | B2 |  | ~15
